This is a sample that favours compounds with a hit; in the whole collection about 1.2% have one here.
RGS7-Gao – human RGS7-Galphao interaction regulation; P09471; Multiplexed bead flow cytometry, RGS7-Galphao binding; actives lie on both sides; 220,000 tested, 0.35% active; AID 1439; binding response (% of control), % at 10 µM; in the data active = binding response below about 49% or above about 150%; inconclusive = no clear call, values can overlap the other calls; inactive = in between;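 note: fluorescent Galphao held in activated GDP-AlF4 state binding bead-coupled RGS7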
Avidin bead fluor – avidin bead compound fluorescence profile. Avidin beads, compound fluorescence 488/530 nm, flow cytometry; hits give high values. fluorescence (KMESF) at 10 µM. 220,000 tested, 0.38% active. AID 1775; in the data active = fluorescence above about 47
RGS4-Gao reg – human RGS4-Galphao interaction regulation; Multiplexed bead flow cytometry, RGS4-Galphao binding; actives lie on both sides; binding response (% of control), % at 10 µM; 220,000 tested, 0.33% active; in the data active = binding response below about 49% or above about 150%; inactive = in between;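 note: fluorescent Galphao activated with aluminum fluoride binding bead-coupled RGS4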
GSH bead fluor – GSH bead compound fluorescence profile; 190,000 tested, 0.25% active; fluorescence (KMESF) at 10 µM; GSH beads flow cytometry, compound fluorescence 488/530 nm; hits give high values; AID 1776; in the data active = fluorescence above about 89;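 note: glutathione beads carrying GST-tagged Bcl family fusion proteins plus one bare bead set; values are compound well signal with DMSO vehicle wells as background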
RGS8-Gao – human RGS8-Galphao interaction regulation; AID 1423; response (percent of control binding), % at 10 µM; 220,000 tested, 0.34% active; multiplexed bead flow cytometry, RGS8-Galphao binding; actives lie on both sides; in the data active = response below about 60% or above about 140%; inactive = in between;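 note: Galphao activated as the GDP aluminium fluoride complex binding bead-coupled RGS8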
RGS16-Gao – regulators of human RGS16-Galphao interaction | binding response (% of control), % at 10 µM | bead-based flow cytometry RGS16-Galphao binding, fluorescence; actives lie on both sides | 220,000 tested, 0.38% active | O15492+P09471 | AID 1441;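 note: Galphao activated by GDP with aluminum fluoride before binding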
RGS4-Gao HTS – modulates binding between human RGS4 and Galphao; shares compounds with RGS16-Gao; multiplexed bead flow cytometry, RGS–Galpha-o binding; RGS4–Galpha-o binding response, % at 10 µM; 1,600 tested, 99% active;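 note: fluorescently labeled Galpha-o bound to GDP with aluminium fluoride binding biotinylated RGS beads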
Biotin-avidin – counter-screen: compounds disrupting biotin binding to avidin beads. shares compounds with RGS16-Gao. streptavidin beads, fluorescein-biotin binding, flow cytometry. inhibition, % at 10 µM. 1,700 tested, under 10 active. AID 1783;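 active = inhibition above 50%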;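 note: median green fluorescence of gated singlet beads compared with DMSO control wells; 0% = DMSO wells and 100% = complete loss of bead fluorescence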
RGS8-Gao confirm – confirmation of regulators of human RGS8-Galphao interaction; shares compounds with RGS16-Gao; bead-based flow cytometry RGS8-Galphao binding, fluorescence; actives lie on both sides; binding response (% of control), % at 10 µM; 1,700 tested, 3% active; AID 1836; in the data active = binding response below about 72% or above about 130%; inactive = in between;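 note: Galphao activated as GDP AlF4 complex before binding bead RGS8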
RGS7-Gao single – RGS7-Galphao interaction regulation, single point confirmation; shares compounds with RGS16-Gao; bead-based flow cytometry RGS7-Galphao binding; actives lie on both sides; response (percent of control binding), % at 10 µM; 1,700 tested, 7.8% active; AID 1837; in the data active = response below about 75% or above about 130%; inactive = in between;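 note: fluorescent Galphao activated with GDP and aluminum fluoride binding bead-coupled RGS7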
RGS16-Gao single – RGS16-Galphao interaction regulation, single point confirmation; shares compounds with RGS16-Gao; bead-based flow cytometry, RGS16-Galphao binding; actives lie on both sides; response (% of control binding), % at 10 µM; 1,700 tested, 4% active; AID 1838; in the data active = response below about 74% or above about 130%; inactive = in between;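 note: Galphao activated as the GDP aluminium fluoride complex binding bead-coupled RGS16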
RGS4-Gao single – confirmation of regulators of human RGS4-Galphao interaction. binding response (% of control), % at 10 µM. shares compounds with RGS16-Gao. 1,700 tested, 4% active. RGS4-Galphao binding, multiplexed bead flow cytometry; actives lie on both sides; in the data active = binding response below about 74% or above about 130%; inactive = in between
RGS19-Gao conf – RGS19-Galphao interaction regulation, single point confirmation; shares compounds with RGS16-Gao; 1,700 tested, 5% active; response (percent of control binding), % at 10 µM; bead-based flow cytometry RGS19-Galphao binding; actives lie on both sides; in the data active = response below about 50% or above about 160%; inactive = in between;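 note: 100% = no compound control and 0% = blank background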
Target sequence (P09471 whole entry, looked up): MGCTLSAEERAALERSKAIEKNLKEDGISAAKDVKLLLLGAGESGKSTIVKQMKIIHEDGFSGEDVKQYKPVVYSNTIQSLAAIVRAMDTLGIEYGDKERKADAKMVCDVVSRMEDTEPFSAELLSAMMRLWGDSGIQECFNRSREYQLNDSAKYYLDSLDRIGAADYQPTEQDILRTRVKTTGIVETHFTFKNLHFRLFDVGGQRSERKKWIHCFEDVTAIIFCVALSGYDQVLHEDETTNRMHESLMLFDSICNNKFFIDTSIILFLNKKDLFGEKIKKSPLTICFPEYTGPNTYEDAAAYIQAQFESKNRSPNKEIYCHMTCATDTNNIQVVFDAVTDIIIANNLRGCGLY
Target sequence (P49795 whole entry, looked up): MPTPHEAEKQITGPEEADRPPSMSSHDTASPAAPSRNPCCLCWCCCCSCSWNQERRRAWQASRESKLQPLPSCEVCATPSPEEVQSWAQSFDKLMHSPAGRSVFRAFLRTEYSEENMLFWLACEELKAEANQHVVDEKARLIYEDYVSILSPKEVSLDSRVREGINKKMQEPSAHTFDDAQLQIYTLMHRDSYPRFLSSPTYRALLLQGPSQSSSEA
Starred values were filed as active, the others as inactive; [ ] = another dose, or the depositor's remark. Unless noted, the rule behind the calls is not given here.

Results for O=C(Nc1ccc(Cl)cc1)Nc1cc([N+](=O)[O-])ccc1F ?
RGS7-Gao: 98; Avidin bead fluor: 4; RGS4-Gao reg: 98; GSH bead fluor: 9; RGS8-Gao: 101; RGS16-Gao: 103

Results for CCN1c2ccc(S(=O)(=O)N3CCOCC3)cc2N(Cc2ccc(OC)cc2)C1C (stereo not drawn) ?
RGS7-Gao: 50*; Avidin bead fluor: 16; RGS4-Gao reg: 48*; GSH bead fluor: 11; RGS8-Gao: 59*; RGS16-Gao: 50; Biotin-avidin: 0; RGS8-Gao confirm: 100; RGS7-Gao single: 96; RGS16-Gao single: 95; RGS4-Gao single: 97; RGS19-Gao conf: 96

How did Cc1cccc(C(=O)OCC(=O)Nc2ccc(N3CCCCC3)cc2)c1O do in these assays?
RGS7-Gao: 98; Avidin bead fluor: 25; RGS4-Gao reg: 98; GSH bead fluor: 24; RGS8-Gao: 101; RGS16-Gao: 99

How did Cc1ccc(-n2c(CCc3ccccc3)nnc2SCC(=O)NCc2ccccc2)cc1C do in these assays?
RGS7-Gao: 99; Avidin bead fluor: 11; RGS4-Gao reg: 101; GSH bead fluor: 24; RGS8-Gao: 99; RGS16-Gao: 101

Results for CCN(CC)C(=O)CN1CCN(c2ncccn2)CC1 ?
RGS7-Gao: 122; Avidin bead fluor: 3; RGS4-Gao reg: 120; GSH bead fluor: 31; RGS8-Gao: 142*[activator]; RGS16-Gao: 271; RGS4-Gao HTS: 120*; Biotin-avidin: 0; RGS8-Gao confirm: 100; RGS7-Gao single: 86; RGS16-Gao single: 93; RGS4-Gao single: 96; RGS19-Gao conf: 83

What do the screens show for `O=C(Nc1ccc(Cl)c(-c2nc3ccccc3[nH]2)c1)c1ccc2c(c1)OCO2`?
RGS7-Gao: 103; Avidin bead fluor: 6; RGS4-Gao reg: 107; GSH bead fluor: 9; RGS8-Gao: 136; RGS16-Gao: 215*[activator]; RGS4-Gao HTS: 107*; Biotin-avidin: 0; RGS8-Gao confirm: 106; RGS7-Gao single: 106; RGS16-Gao single: 108; RGS4-Gao single: 104; RGS19-Gao conf: 100

What do the screens show for `O=C(CN1CCN(Cc2ccccc2F)C1=O)NCCc1ccc(Cl)cc1`?
RGS7-Gao: 159*[activator]; Avidin bead fluor: 60*; RGS4-Gao reg: 107; GSH bead fluor: 27; RGS8-Gao: 100; RGS16-Gao: 102; RGS4-Gao HTS: 107*; Biotin-avidin: -1; RGS8-Gao confirm: 100; RGS7-Gao single: 103; RGS16-Gao single: 99; RGS4-Gao single: 98; RGS19-Gao conf: 99

Results for O=C(CN(Cc1ccccc1)S(=O)(=O)c1ccc2c(c1)OCCO2)Nc1ccc2c(c1)OCCO2 ?
RGS7-Gao: 261*[activator]; Avidin bead fluor: 95*; RGS4-Gao reg: 184*[activator]; GSH bead fluor: 74; RGS8-Gao: 136; RGS16-Gao: 478; Biotin-avidin: -2; RGS8-Gao confirm: 101; RGS7-Gao single: 100; RGS16-Gao single: 98; RGS4-Gao single: 101; RGS19-Gao conf: 93

Screens from PubChem BioAssay.
